Assay results reported in PubChem BioAssay AID1654 (Sanford-Burnham Center for Chemical Genomics, 2009).
Hit rate of the full screen: of about 290,000 compounds, about 1,500 (0.52%) were called active. This excerpt belongs to a sample that is enriched for actives. Values without a mark were called inactive. Rule as the data show it: active = inhibition above about 50%; inactive = the rest.

Target: Dual specificity protein phosphatase 3 (Homo sapiens) (UniProt P51452)
Assay: VHR1 phosphatase inhibitors, primary screen, biochemical, absorbance, uHTS (AID 1654)
Settings: recombinant VHR phosphatase, pNPP absorbance, at 13.3 µM, active compounds read high

Chain of Dual specificity protein phosphatase 3 (Homo sapiens) (P51452 whole entry, looked up): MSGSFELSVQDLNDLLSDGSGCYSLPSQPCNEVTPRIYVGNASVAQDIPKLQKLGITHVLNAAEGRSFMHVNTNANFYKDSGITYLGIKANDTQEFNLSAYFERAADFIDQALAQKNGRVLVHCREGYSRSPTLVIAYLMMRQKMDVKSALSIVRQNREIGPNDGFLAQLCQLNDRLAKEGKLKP

SMILES | inhibition
Cc1ccc(S(=O)(=O)Nc2nc(C)cc(-n3nc(C)cc3C)n2)cc1 | 28.3%
COc1cc2c(cc1OC)C(C)N(S(=O)(=O)c1cnc(Cl)c(Cl)c1)CC2 (stereo unspecified) | 51.2% (active)
Cc1ccc(CS(=O)(=O)CCC(=O)NC2CC2)cc1 | 9.9%
O=C(/C=C/Nc1ccc(S(=O)(=O)Nc2cnc3ccccc3n2)cc1)c1cccnc1 | 16.5%
Cc1ccc(C2C3=C(Nc4[nH]n(-c5ccccc5)c(=O)c42)c2ccccc2C3=O)cc1 (stereo unspecified) | 1.7%
CCOc1ccc(CC(=O)NC2CCN(Cc3ccccc3)CC2)cc1 | 51% (active)
CC1CCCCC1NC(=O)C1CCCN1S(=O)(=O)c1cccc2nsnc12 (stereo unspecified) | 16.6%
CC(C)Oc1ccc(C(CC(=O)N2CCOCC2)C(C)C)cc1 (stereo unspecified) | 53% (active)
CSc1ncccc1C(=O)OCc1ccc(Br)cc1 | 58.3% (active)
Cc1c(CC(=O)NCCCCCC(=O)O)c(=O)oc2cc3occ(-c4ccccc4)c3cc12 | -11%
CCOc1ccc(-n2c(SCC(=O)Nc3ccc(OC)cc3)nc3sc4c(c3c2=O)CCN(C)C4)cc1 | 5.3%
CN(C)CCN(C(=O)C1=COCCO1)c1nc2ccc(Cl)cc2s1 | 17.5%
Cc1ccc(S(=O)(=O)N(CC(=O)Nc2cccnc2)c2ccc(Br)cc2)cc1 | -1.5%
COc1cc(C(=O)NCc2ccncc2)cc(Br)c1OCc1ccccc1 | 50% (active)
COc1ccc(CNC(=O)CN(c2ccc(OC)c(Cl)c2)S(=O)(=O)c2ccc(C)cc2)cc1 | 59.1% (active)
Cc1ccc(CS(=O)(=O)CCC(=O)NCc2ccc(F)cc2)cc1 | 57.9% (active)
O=C(CNC(=O)c1cccnc1)N/N=C/c1cc(Br)c(O)c(Br)c1 | 52.6% (active)
N=c1oc2ccccc2cc1C(=O)NCc1ccccc1 | -2.5%
CCc1ccc(-c2cc(C)no2)cc1S(=O)(=O)NCCc1ccc(S(N)(=O)=O)cc1 | 28%
COc1ccc(-c2cc(C(=O)N(C)Cc3ccccc3)c3ccccc3n2)cc1 | 12.2%
COc1ccc(NC(=O)c2cc([N+](=O)[O-])ccc2NC(=O)CNC2CCCCC2C)c(OC)c1 (stereo unspecified) | 12.5%
CC1(C)C2CCC1(CS(=O)(=O)NCCc1c[nH]c3ccccc13)C(=O)C2 (stereo unspecified) | -8.1%
O=S(=O)(NC1CCCCC1N1CCCCC1)c1ccc(Cl)cc1 (stereo unspecified) | 52% (active)

SMILES | inhibition
Cc1c(C(=O)NCCCc2ccccc2)cccc1[N+](=O)[O-] | 22.5%
CC(C)c1ccc2c(c1)c(SC(C)(C)C)c(CC(C)(C)C(=O)O)n2Cc1ccc(Cl)cc1 | -1.6%
CC1CN(C(=S)Nc2ccc(Br)cc2Cl)CC(C)O1 (stereo unspecified) | 15%
O=C(c1ccc(Cl)cc1)n1cnc2ccccc21 | 4.1%
CCc1ccc(N2CC(C(=O)N3CCCCCC3)CC2=O)cc1 (stereo unspecified) | 30.7%
O=C(O)C1CCC(CNS(=O)(=O)c2ccc(Br)cc2)CC1 (stereo unspecified) | 13.3%
Cc1ccc(S(=O)(=O)N2CCC(C(=O)N[C@@H](C)C(=O)NCc3ccccc3)CC2)cc1 | 1.5%
Cc1ccc(-n2[nH]c(C)c(/C=N/N3C(=O)c4cccc5cccc(c45)C3=O)c2=O)cc1 | 20.9%
Clc1ccc(Nc2ncnc3c2nnn3Cc2ccccc2)cc1 | 16.3%
Cn1c(SCC(=O)NC2CCCCC2)nnc1-c1ccc(N)cc1 | 15.8%
COc1ccc(N2CCN(C(=O)c3ccc(N4CCCCS4(=O)=O)cc3)CC2)cc1 | 21.1%
CCCn1c(C(O)c2cc(OC)ccc2OC)nc2ccccc21 (stereo unspecified) | 6.4%
O=C(CCS(=O)(=O)c1ccc2c(c1)NC(=O)CS2)NCc1ccccc1Cl | 25.2%
COc1ccc(S(=O)(=O)N2CCC(C(=O)N3CCc4ccccc4C3)CC2)cc1OC | 11.7%
CCOC(=O)CC1COCCN1C(=O)c1cc(COc2ccc(F)c(F)c2)on1 (stereo unspecified) | -31.1%
O=C(COc1ccc(Br)cc1F)NC1CCN(Cc2ccccc2)CC1 | 4.7%
CCc1ccccc1NC(=O)/C(=C/c1ccccc1)c1ccccc1 | -11.5%
CCn1c(C(O)c2cc(OC)ccc2OC)nc2ccccc21 (stereo unspecified) | -40.5%
CCn1c(=O)c(=O)n(CC)c2cc(S(=O)(=O)N3CCc4ccccc43)ccc21 | 50.3% (active)
CCc1nnc(NC(=O)c2sc3nc(C)cc(COC)c3c2N)s1 | 3.9%
CCCC(C)NC(=O)C1CCN(C(=O)C2CC(=O)N(c3ccc(C)cc3)C2)CC1 (stereo unspecified) | 13%
Cn1c(=O)n(C)c2cc(S(=O)(=O)N3CCCc4ccccc43)ccc21 | 3.5%
Cn1nnc(NC(=S)NC(=O)c2ccccc2)n1 | 8.5%
